Assay [1] in a line: small molecules captured by biotinylated probe aFSTL3 – biochemical, small-molecule microarray, fluorescence 635/667, stem cell growth factor project, primary screen (AID 1064).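 Note: measures binding of the biotinylated anti-FSTL3 antibody to printed compounds.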 To be noted: higher = more signal.
Assay [2] is described as follows: binders from COS7 lysate, DM2A8 probe, primary screen, torsin A project, cell lysate, small-molecule microarray, fluorescence 635/667 (AID 1065). The note with it: higher = more signal, COS7 lysate expressing mutant human TOR1A.
Assay [3] can be described thus: small molecules captured by biotinylated probe aFGF2 – biochemical, small-molecule microarray, fluorescence 635/667, stem cell growth factor project, primary screen (AID 1067).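 Note: measures binding of biotinylated aFGF2 protein to printed compounds on slides; z-score merges feature fluorescence and signal-to-noise across triplicate slides.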 The note with it: higher = more signal.
Assay [4] is described as follows: small molecules captured by biotinylated probe aFGF10 – biochemical, small-molecule microarray, fluorescence 635/667, stem cell growth factor project, primary screen (AID 1071).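 Note: score merges 667 nm spot intensity and signal to noise from triplicate slides.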 To be noted: higher = more signal.
In assay [5] the target is Neurogenic locus notch homolog protein 2 (Homo sapiens) (UniProt Q04721). The experiment in a line: small molecules binding Notch2 protein – biochemical, small-molecule microarray, 635 nm fluorescence, stem cell growth factors, primary screen (AID 1073). The note with it: higher = more signal.
Chain of Neurogenic locus notch homolog protein 2 (Homo sapiens) (Q04721 whole entry, looked up, canonical isoform): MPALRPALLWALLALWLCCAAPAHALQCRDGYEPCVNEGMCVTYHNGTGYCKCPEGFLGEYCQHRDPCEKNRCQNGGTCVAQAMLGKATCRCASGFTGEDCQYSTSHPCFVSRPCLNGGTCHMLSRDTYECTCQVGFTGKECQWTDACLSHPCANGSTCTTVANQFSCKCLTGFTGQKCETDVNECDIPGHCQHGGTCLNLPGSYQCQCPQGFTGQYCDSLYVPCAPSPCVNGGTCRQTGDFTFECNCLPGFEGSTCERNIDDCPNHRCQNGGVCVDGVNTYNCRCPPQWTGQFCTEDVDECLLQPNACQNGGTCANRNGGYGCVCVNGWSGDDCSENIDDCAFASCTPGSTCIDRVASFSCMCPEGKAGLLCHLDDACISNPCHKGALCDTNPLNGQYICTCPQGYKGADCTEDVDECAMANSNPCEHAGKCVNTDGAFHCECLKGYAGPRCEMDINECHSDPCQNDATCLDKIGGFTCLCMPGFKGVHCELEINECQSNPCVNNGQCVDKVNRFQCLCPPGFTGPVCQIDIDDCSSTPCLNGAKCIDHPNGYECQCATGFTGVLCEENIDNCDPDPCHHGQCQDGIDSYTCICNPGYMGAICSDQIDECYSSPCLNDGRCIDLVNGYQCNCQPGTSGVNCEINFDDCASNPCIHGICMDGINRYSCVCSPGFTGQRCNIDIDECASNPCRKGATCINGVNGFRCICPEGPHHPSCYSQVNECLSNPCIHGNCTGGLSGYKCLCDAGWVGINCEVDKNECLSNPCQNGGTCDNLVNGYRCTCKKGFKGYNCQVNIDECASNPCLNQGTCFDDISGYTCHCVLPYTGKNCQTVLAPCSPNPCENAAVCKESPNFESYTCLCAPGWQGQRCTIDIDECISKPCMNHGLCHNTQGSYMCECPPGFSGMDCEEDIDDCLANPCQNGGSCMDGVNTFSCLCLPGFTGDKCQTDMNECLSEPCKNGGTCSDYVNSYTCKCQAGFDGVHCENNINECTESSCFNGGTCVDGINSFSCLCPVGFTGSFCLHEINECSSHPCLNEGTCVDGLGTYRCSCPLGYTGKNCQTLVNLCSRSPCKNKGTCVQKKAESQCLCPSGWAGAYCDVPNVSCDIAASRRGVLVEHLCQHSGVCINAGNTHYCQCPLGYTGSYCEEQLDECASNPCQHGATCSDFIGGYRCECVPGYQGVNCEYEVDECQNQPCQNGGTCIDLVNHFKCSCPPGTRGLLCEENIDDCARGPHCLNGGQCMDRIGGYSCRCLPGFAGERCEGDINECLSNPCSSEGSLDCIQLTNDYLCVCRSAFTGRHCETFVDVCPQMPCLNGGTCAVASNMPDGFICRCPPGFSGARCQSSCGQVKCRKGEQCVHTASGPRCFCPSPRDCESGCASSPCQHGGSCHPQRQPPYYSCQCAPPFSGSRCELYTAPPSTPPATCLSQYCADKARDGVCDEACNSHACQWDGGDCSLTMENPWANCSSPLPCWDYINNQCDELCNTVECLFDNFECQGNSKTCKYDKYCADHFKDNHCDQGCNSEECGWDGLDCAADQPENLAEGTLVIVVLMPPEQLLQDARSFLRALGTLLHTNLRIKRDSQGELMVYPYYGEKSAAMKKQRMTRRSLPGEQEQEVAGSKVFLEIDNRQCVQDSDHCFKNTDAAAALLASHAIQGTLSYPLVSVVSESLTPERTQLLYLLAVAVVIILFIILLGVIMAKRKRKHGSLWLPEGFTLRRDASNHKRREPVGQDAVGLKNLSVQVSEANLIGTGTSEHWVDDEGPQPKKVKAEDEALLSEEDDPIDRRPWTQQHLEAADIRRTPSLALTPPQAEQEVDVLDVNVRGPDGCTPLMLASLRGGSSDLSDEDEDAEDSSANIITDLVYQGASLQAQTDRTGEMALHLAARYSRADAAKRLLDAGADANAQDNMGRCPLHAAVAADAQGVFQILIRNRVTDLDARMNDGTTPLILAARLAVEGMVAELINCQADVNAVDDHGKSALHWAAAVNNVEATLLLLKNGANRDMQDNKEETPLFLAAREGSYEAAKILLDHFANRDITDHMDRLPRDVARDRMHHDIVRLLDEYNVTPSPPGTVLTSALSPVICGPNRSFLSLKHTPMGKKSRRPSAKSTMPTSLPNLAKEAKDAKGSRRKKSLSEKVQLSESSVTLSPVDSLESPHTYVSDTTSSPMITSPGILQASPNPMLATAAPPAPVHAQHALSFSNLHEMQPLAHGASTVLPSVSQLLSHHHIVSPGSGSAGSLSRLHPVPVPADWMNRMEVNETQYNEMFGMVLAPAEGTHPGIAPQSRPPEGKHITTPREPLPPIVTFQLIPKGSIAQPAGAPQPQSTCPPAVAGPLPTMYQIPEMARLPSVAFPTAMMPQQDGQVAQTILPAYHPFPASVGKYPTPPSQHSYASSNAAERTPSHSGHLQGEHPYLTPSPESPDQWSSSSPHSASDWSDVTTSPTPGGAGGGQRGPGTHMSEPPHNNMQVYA
The target of assay [6] is Pro-neuregulin-1, membrane-bound isoform (Homo sapiens) (UniProt Q02297). The experiment in a line: small molecules binding neuregulin-1 protein – biochemical, small-molecule microarray, fluorescence 635/667, psychiatric disease protein project, primary screen (AID 1075).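 Note: score combines 667 nm spot fluorescence with signal to noise.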 The note with it: NRG1 binding, 635 nm fluorescence, higher = more signal.
Chain of Pro-neuregulin-1, membrane-bound isoform (Homo sapiens) (Q02297 whole entry, looked up, the tested form may be a part, canonical isoform): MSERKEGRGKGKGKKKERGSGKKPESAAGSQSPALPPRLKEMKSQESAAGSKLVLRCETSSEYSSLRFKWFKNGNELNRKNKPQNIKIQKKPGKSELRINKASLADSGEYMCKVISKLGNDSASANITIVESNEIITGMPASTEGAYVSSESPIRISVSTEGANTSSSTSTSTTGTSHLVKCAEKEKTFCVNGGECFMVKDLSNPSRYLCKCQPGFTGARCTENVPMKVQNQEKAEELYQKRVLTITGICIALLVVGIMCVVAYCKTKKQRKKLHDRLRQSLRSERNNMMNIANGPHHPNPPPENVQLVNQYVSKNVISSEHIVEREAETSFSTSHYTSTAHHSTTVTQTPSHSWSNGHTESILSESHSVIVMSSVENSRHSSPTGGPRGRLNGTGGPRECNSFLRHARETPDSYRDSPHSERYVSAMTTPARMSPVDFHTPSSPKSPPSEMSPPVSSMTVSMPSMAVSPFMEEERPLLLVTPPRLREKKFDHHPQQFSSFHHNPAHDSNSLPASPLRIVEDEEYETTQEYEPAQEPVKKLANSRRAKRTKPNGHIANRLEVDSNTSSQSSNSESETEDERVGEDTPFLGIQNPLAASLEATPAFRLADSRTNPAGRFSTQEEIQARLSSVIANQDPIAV
In assay [7] the test system is Neuregulin-1 EGF-like domain. The experiment in a line: small molecules binding NRG1 EGF domain – biochemical, small-molecule microarray, 635 nm fluorescence, primary screen (AID 1081).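 Note: binding of the protein to compounds printed on small-molecule microarray slides.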 The note with it: higher = more signal.
Assay [8] is described as follows: FRG1 expression reporter modulators in myotubes – cell-based, C2C12 myotubes, firefly/Renilla luciferase, luminescence, FRG1 inhibition for FSHD, primary screen (AID 1084). To be noted: FRG1 promoter luciferase, higher = more signal, called active from +8 up or from −8 down.
Assay [9] in a line: small molecules captured by biotinylated probe aFST – biochemical, small-molecule microarray, fluorescence 635/667, stem cell growth factor project, primary screen (AID 1086).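 Note: score merges 667 nm fluorescence with signal-to-noise of each printed compound spot.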 The note with it: higher = more signal.
A short description of assay [10]: binders of probe aHhip on microarray, primary screen, stem cell growth factor project, biochemical, small-molecule microarray, fluorescence 635/667 (AID 1087).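 Note: score merges spot fluorescence at 667nm with spot signal to noise ratio.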 The note with it: higher = more signal.

Active and inactive are the calls of the source.

Consider `CC(CCN1CCCCc2nc(C)c(C)cc21)=NOC[C@@H](O)COCc1ccco1`, for which the composite z-score in [1] is -0.471; in assay [2] it was 2.6; in assay [3], -0.242; in assay [4], 0.0106; in assay [5], 0.296; in [6] it was -1.03. Besides, the composite z-score in [7] was determined as 0.298; in [9], 0.193; in assay [10] it was 0.259. Further, the z-score in assay [8] was -0.0255 (inactive).

As to `C#CCCCON=C1C[C@@H](O)[C@@H](O)[C@@H]2[C@@H]3C(=O)N(c4cccc(Oc5ccccc5)c4)C(=O)[C@@H]3CC[C@H]12`, the composite z-score was -0.2 in [1]; 0.744 in assay [2]; -0.129 in assay [3]; -0.264 in assay [4]; -0.87 in [5]; 0.248 in assay [6]. The composite z-score in assay [7] was 0.425; in [9] it was -0.464; in assay [10], -0.0193. Also, the z-score in [8] was 1.2 (inactive).

Take `CC(C)CON=C1C[C@@H](O)[C@@H](O)[C@@H]2[C@@H]3C(=O)N(c4cccc(Oc5ccccc5)c4)C(=O)[C@@H]3CC[C@@H]12`: the composite z-score in assay [1] was -0.509; in assay [2], 0.14; in [3], -0.13; in [4], 0.206; in assay [5], 0.336; in [6] it was 0.61. In addition, the composite z-score in [7] was 1.1; in assay [9], -0.129; in assay [10], 0.0373. Moreover, in [8], the z-score is -1.18 (inactive).

As for `C#CCCCON=C1C[C@@H](O)[C@@H](O)[C@@H]2[C@@H]3C(=O)N(CCC(=O)OCC)C(=O)[C@@H]3CC[C@H]12`, the composite z-score was -0.467 in assay [1]; 0.294 in assay [2]; -0.0502 in [3]; 0.481 in assay [4]; 0.872 in [5]; 0.64 in [6]. Moreover, the results for the composite z-score in assay [7], in assay [9] and in [10] were 0.685, 0.593 and -0.0994, respectively. The z-score in assay [8] is -1.41 (inactive).

Consider `CCOC(=O)[C@H](CC(C)C)NC(=O)CCC1CC(OC(=O)NCc2ccc3c(c2)OCO3)CC2(CCCC(COC(=O)NCC(c3ccccc3)c3ccccc3)O2)O1` (stereo not given in full), for which the composite z-score in assay [1] was -0.354; in assay [2], -0.168; in [3], -0.0692; in [4], 0.229; in assay [5], 0.129; in assay [6], 0.49. For the same compound, the composite z-score was 1.17 in assay [7], 0.344 in assay [9] and -0.0994 in assay [10]. Moreover, the z-score in [8] was 2.69 (inactive).

On to `CO[C@H]1COC(=O)[C@@H](C)COC(=O)[C@H](C)NC(=O)CC=C[C@H]1C`, for which the composite z-score was -0.451 in [1]; 1.18 in assay [2]; -0.0354 in assay [3]; 0.222 in assay [4]; 0.0126 in assay [5]; -0.521 in assay [6]. Also, the composite z-score in assay [7] is 0.734; in assay [9], 0.101; in assay [10] it was -0.0557. The z-score in [8] was -0.53 (inactive).

Turning to `CCN1C(=O)[C@H]2[C@H]3[C@H](O)[C@H](O)CC(=NNC(=O)OCc4ccc(OC)cc4)[C@@H]3CC[C@H]2C1=O`, the composite z-score in assay [1] is 1.28; in [2], -0.0691; in [3], -0.0235; in [4], 0.0306; in assay [5], -0.213; in [6], -0.295. Also, the composite z-score in assay [7] was -0.46; in assay [9] it was 0.508; in assay [10], -0.374. In addition, the z-score in assay [8] was 0.127 (inactive).

As for `CC(=O)OC[C@H]1O[C@@H](ON=C(C)CCN2CCCc3nc(C)c(C)cc32)[C@H](OC(C)=O)[C@@H](OC(C)=O)[C@@H]1OC(C)=O`, the composite z-score in assay [1] was -0.63; in [2], 0.165; in assay [3], -0.127; in assay [4] it was 0.76; in assay [5] it was 1.41; in assay [6] it was 0.394. The values for the composite z-score in assay [7], in assay [9] and in assay [10] were 1.07, 0.139 and -0.0618, respectively. For the same compound, in assay [8], the z-score was 0.935 (inactive).

Regarding `CCOC(=O)[C@H](CC(C)C)NC(=O)CCC1CC(OC(=O)NCc2cccc3ccccc23)CC2(CCCC(COC(=O)NCc3cccc(C(F)(F)F)c3)O2)O1` (stereo not given in full), the composite z-score in assay [1] was -0.5; in [2] it was 0.0221; in assay [3] it was -0.125; in [4], 0.469; in [5] it was 0.611; in [6] it was -0.0419. Also, the composite z-score in [7] is 0.0188; in assay [9], -0.262; in assay [10] it was 0.0749. Besides, the z-score in [8] is -1.03 (inactive).

On to `COc1ccc(O[C@H]2C=C[C@@H](c3ccccc3)O[C@@H]2CON=CC[C@@H]2C=C[C@H](OC(C)=O)[C@@H](COC(C)=O)O2)cc1`, for which the composite z-score in assay [1] is -0.142; in assay [2] it was 0.0191; in [3], -0.0667; in assay [4], 0.138; in [5], -0.265; in assay [6], -0.364. In addition, the composite z-score in assay [7] is -0.216; in assay [9], 0.388; in assay [10] it was -0.0994. Moreover, the z-score in assay [8] was 1.01 (inactive).

For the compound `O=C1C[C@@H](O)[C@@H](O)[C@@H]2[C@@H]3C(=O)N(Cc4ccc5c(c4)OCO5)C(=O)[C@@H]3CC[C@H]12`, the composite z-score was -0.296 in assay [1]; 0.348 in [2]; -0.0218 in assay [3]; 0.477 in assay [4]; 0.558 in assay [5]; 0.229 in assay [6]. Moreover, the composite z-score in assay [7] amounted to 0.29; in assay [9], 0.078; in assay [10], 0.0505. For the same compound, in [8], the z-score was 0.376 (inactive).

For the compound `O=c1n(Cc2cc3c(cc2Cl)OCO3)c(=O)n2n1CC[C@@H]1C(=NOCc3ccccc3)[C@H]3O[C@H]3[C@@H](O)[C@@H]12`, the composite z-score in assay [1] is -0.381; in assay [2] it was 0.188; in assay [3], -0.14; in [4], 0.47; in assay [5], 0.589; in assay [6], 0.114. The composite z-score in [7] was 0.428; in [9], 0.764; in assay [10], -0.0645. In addition, in assay [8], the z-score was -0.611 (inactive).

For `CC(C)C[C@H](NC(=O)CCC1CC(OC(=O)NCc2cccc3ccccc23)CC2(CCCC(COC(=O)NCc3ccccc3)O2)O1)C(=O)NCC(c1ccccc1)c1ccccc1` (stereo not given in full), the composite z-score in assay [1] was -0.572; in assay [2] it was 0.139; in assay [3], -0.113; in assay [4], 0.618; in assay [5] it was 1.35; in assay [6] it was 0.438. The composite z-score in [7] was determined as 1.2; in assay [9], 0.289; in [10] it was 0.238. For the same compound, the z-score in assay [8] is 0.244 (inactive).

These data come from PubChem BioAssay.
